# This is part of a sample that, as a whole, favours compounds with a hit. Of some 83,000 tested, about 20% had one in any assay.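 The test compound was applied at a single concentration to cells in 96-well plates for 48 hours, and percent growth was recorded.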 Unmarked numbers belong to inactive results. The source made the active and inactive calls. How the source made its calls: active means growth percent below 10; inactive means the rest.
# Assays:
# Assay in all cases: NCI-60 one-dose screen, 48 h (100 = growth as untreated, 0 = no growth, -100 = all killed)
# Conditions in all cases: 10 µM unless noted
# NCI-H23 lung = tested on: NCI-H23 lung
# NCI-H226 lung = tested on: NCI-H226 lung
# NCI-H322M lung = tested on: NCI-H322M lung
# HOP-62 NSCLC = tested on: HOP-62 NSCLC
# NCI-H460 lung = tested on: NCI-H460 lung
# NCI-H522 lung = tested on: NCI-H522 lung
# A549/ATCC NSCLC = tested on: A549/ATCC NSCLC
# 786-0 renal = tested on: 786-0 renal
# COLO 205 colon = tested on: COLO 205 colon
# DU-145 prostate = tested on: DU-145 prostate
# K-562 leukemia = tested on: K-562 leukemia
# MALME-3M melanoma = tested on: MALME-3M melanoma
# MDA-MB-231 breast = tested on: MDA-MB-231 breast
# RXF 393 renal = tested on: RXF 393 renal
# SF-268 CNS = tested on: SF-268 CNS
# SF-295 CNS = tested on: SF-295 CNS
# SF-539 CNS = tested on: SF-539 CNS
# UACC-257 melanoma = tested on: UACC-257 melanoma
# M14 melanoma = tested on: M14 melanoma
SMILES,growth (NCI-H23 lung),growth (NCI-H226 lung),growth (NCI-H322M lung),growth (HOP-62 NSCLC),growth (NCI-H460 lung),growth (NCI-H522 lung),growth (A549/ATCC NSCLC) [%],growth (786-0 renal),growth (COLO 205 colon),growth (DU-145 prostate),growth (K-562 leukemia),growth (MALME-3M melanoma),growth (MDA-MB-231 breast),growth (RXF 393 renal),growth (SF-268 CNS),growth (SF-295 CNS),growth (SF-539 CNS),growth (UACC-257 melanoma) [%],growth (M14 melanoma)
O=C(NNC(=O)c1cccc(Cl)c1)c1ccccc1,108%,96.2%,107%,109%,106%,111%,97.6,102%,116%,110%,114%,106%,113%,109%,108%,106%,107%,110,112%
CC(=O)OC[C@H]1O[C@@H](n2c(=O)cc(N)[nH]c2=O)C(OC(C)=O)[C@@H]1OC(C)=O (stereo not given in full),98.5%,90.6%,105%,95%,107%,100%,97.7,102%,115%,108%,108%,98.4%,107%,104%,97.9%,94.2%,98%,98,91.3%
Cc1ccc(NC(=O)c2sc3nc4c(cc3c2N)C(=O)CCC4)cc1Cl,100%,102%,109%,110%,106%,96.1%,101,104%,128%,109%,93%,112%,113%,117%,115%,80%,102%,95.1,122%
O=C(CCl)Nc1ccc2c(c1)C(=O)c1ccccc1C2=O,-21.2% (active),-22.6% (active),83.5%,19.9%,3.8% (active),-68.2% (active),75.7,-72.3% (active),-50.7% (active),3.17% (active),-8.49% (active),-62.5% (active),-5.91% (active),39.8%,-20.3% (active),69.9%,-10.5% (active),36.2,-31.6% (active)
CS(=O)(=O)c1ccc(C(=O)Nc2ccc(Cl)c(-c3ccccn3)c2)c(Cl)c1,27.3%,16.5%,52%,36%,-46% (active),2.48% (active),26,-41.2% (active),6.45% (active),24.7%,13.8%,42.4%,30.2%,-52.9% (active),31.8%,8.89% (active),19.6%,32.6,26.8%
CC(C)(C)[Si](C)(C)OC1[C@@H](O[Si](C)(C)C(C)(C)C)[C@@H](CNC(=O)NC(=O)NC(=O)CI)O[C@H]1n1cnc2c(NC(=O)Nc3ccccc3)ncnc21 (stereo not given in full),-51.8% (active),108%,111%,2.91% (active),78.8%,-80.4% (active),65.5,7.17% (active),45.2%,90.7%,52.3%,-83.3% (active),-49.7% (active),-5.13% (active),26.4%,-56.8% (active),-63.2% (active),105,73.1%
Nc1c(C(=O)Nc2cccc(Cl)c2)sc2nc3c(cc12)C(=O)CCC3,38%,57.9%,71.8%,47%,10.3%,14.6%,28.2,47.7%,10.2%,11.6%,22.8%,49.7%,43.9%,25.9%,63.1%,-20.2% (active),27.3%,68.9,26.9%
Cc1ccccc1C1CC(=O)c2ccccc2C1C (stereo not given),100%,103%,114%,104%,108%,97.1%,89.9,102%,104%,109%,97.3%,125%,105%,109%,101%,96.3%,93%,103,90.6%
Oc1ccc(-c2nnc3c4[nH]ccc4ncn23)cc1,91.5%,100%,98.2%,100%,90.1%,81.5%,93.7,95.6%,105%,97.2%,98.4%,94.5%,92%,113%,103%,101%,101%,117,104%
CC(C)CCSc1nc(-c2ccc(F)cc2)c(C#N)c(N2CCCCC2)n1,90.6%,88.8%,94.5%,102%,93.1%,78.8%,83.3,98.5%,103%,97%,78.8%,93.9%,88%,94.3%,97.3%,103%,107%,84.7,99.2%
CC(C)[C@@H]1C=C2CC[C@H]3[C@](C)(CN)CCC[C@]3(C)[C@H]2CC1,95.4%,98.7%,-6.11% (active),59.8%,-69.7% (active),86.7%,95.5,78%,-89.7% (active),44.1%,17.5%,60.2%,61.3%,87.9%,43.4%,54.8%,102%,104,89.3%
CCOC(=O)C#Cc1c(C(=O)OCC)nnn1[C@@H]1O[C@H](COC(C)=O)[C@@H](OC(C)=O)[C@H]1OC(C)=O,93.4%,92.2%,101%,109%,108%,50%,78.3,102%,45.6%,100%,28.5%,101%,107%,70.2%,97.8%,103%,101%,64.3,92.1%
C[C@@H]1N=C(c2ccc3ccccc3c2)Nc2nc3ccccn3c2C1=O,46.1%,64.5%,73.2%,36.7%,15.2%,29.4%,39.5,69.3%,22.8%,73.3%,27.6%,42.3%,52.5%,49.9%,58%,14.9%,37.2%,40.9,19.8%
Clc1ccc(Cl)c(N=Cc2ccc3c(c2)OCO3)c1,99.2%,103%,108%,101%,116%,88.7%,96.9,110%,109%,120%,103%,111%,124%,111%,105%,106%,116%,103,102%
Brc1ccsc1Br,107%,104%,125%,93.4%,111%,95.9%,105,108%,103%,126%,108%,114%,116%,117%,113%,126%,106%,111,106%

# Source: PubChem BioAssay (NCI)
